# Screening data from PubChem.
# Hits are enriched below; roughly 1.6% of the tested compounds scored in any of these assays.
# KCNQ2 block: inhibitors of rat KCNQ2 potassium channel; 310,000 compounds, 1.1% hits; B-score at 10 µM; CHO-K1 KCNQ2, FluxOR thallium flux, 20 min; hits give low values; AID 2156; O88943;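 active means fluorescence ratio B-score at most minus 3 library SDs, with starting brightness B-score within 2 library SDs, cut at about -5.5 in these data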
# KCNQ2 pot: potentiators of rat KCNQ2 potassium channel. O88943. B-score at 10 µM. 310,000 compounds, 0.54% hits. CHO-K1 KCNQ2, FluxOR thallium flux fluorescence; hits give high values;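 active means fluorescence ratio B-score at least 3 SD of library B-scores, with initial fluorescence B-score within 3 of them, cut at about 5.3 in these data; same plate scores as AID 2156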;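 further: B-score of peak minus minimum over baseline fluorescence ratio after K+ and Tl+ stimulus; positive B-score means potentiation of KCNQ2 with more thallium influx and brighter signal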
# Kir21 confirm: confirmation of mouse Kir2.1 potassium channel inhibitors. Tl flux remaining, % of negative control (hits give low values), % at 10 µM. shares compounds with KCNQ2 pot. 2,300 compounds, 41% hits. AID 2032. Kir2.1-expressing cells, FluxOR thallium flux fluorescence; hits give low values;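 active means Primary-screen hit whose thallium flux fell at least 3 control SD below untreated wells in both duplicates, with normal baseline fluorescence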;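 further: 0% = blank wells without stimulus and 100% = stimulated no-compound controls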
# HEK293 ctr: parental HEK293 activity in Kir2.1 inhibitor counter-screen; parental HEK293 cells, FluxOR thallium flux fluorescence; 0% = unstimulated blank wells; FluxOR signal as % of negative control (100 = no effect), % at 10 µM; shares compounds with KCNQ2 pot; 2,300 compounds, 19% hits; AID 2105;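 active means dye signal at least 3 control SD above or below untreated wells in both duplicates, raw fluorescence within 3, either direction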;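 further: percent is based on the flux ratio of peak minus minimum fluorescence over baseline F0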
# CHO-K1 Tl ctr: parental CHO-K1 activity in KCNQ2 potentiator counter-screen. shares compounds with KCNQ2 pot. parental CHO-K1 cells, FluxOR thallium flux fluorescence; zero = vehicle mean+3SD, 100% = vehicle-minus-blank window. 1,200 compounds, 43% hits. activity increase over 3SD of controls, % at 10 µM;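 active means signal rise of at least 3 SD above the untreated control mean, in both duplicate wells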;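 further: counter screen of KCNQ2 potentiator hits so any rise reflects channel-independent effects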
# KCNQ1 pot spec: human KCNQ1 counter-target activity of KCNQ2 potentiators. shares compounds with KCNQ2 pot. 1,200 compounds, 28% hits. activation over 3SD threshold, % at 10 µM. CHO KCNQ1 stable, FluxOR thallium flux fluorescence; beyond 3SD, as % of vehicle-control signal;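 active means fluorescence ratio rise of at least 3 SD of vehicle wells above their mean, in both replicate wells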;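 further: 0% = vehicle mean plus 3 SD and 100% = vehicle minus unstimulated blank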
# Target sequence (P51787 whole entry, looked up): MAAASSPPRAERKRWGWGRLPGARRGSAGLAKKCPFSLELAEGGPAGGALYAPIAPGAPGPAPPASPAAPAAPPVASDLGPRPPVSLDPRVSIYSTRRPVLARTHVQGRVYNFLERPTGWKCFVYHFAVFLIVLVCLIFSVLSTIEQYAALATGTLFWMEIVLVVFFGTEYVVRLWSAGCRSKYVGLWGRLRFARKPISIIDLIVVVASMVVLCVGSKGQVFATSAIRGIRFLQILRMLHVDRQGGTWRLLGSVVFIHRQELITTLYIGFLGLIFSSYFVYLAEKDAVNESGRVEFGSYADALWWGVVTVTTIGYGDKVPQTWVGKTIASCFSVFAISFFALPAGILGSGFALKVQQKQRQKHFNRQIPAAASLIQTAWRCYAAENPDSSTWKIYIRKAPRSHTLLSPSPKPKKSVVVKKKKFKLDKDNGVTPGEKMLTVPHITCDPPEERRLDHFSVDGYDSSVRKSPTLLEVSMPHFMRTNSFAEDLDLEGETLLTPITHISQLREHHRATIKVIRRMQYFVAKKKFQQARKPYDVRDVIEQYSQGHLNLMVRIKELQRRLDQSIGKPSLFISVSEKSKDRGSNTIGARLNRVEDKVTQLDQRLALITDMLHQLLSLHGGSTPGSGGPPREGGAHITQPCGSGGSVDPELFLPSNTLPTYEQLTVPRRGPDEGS
# KCNQ2 pot confirm: rat KCNQ2 channel potentiator confirmation; shares compounds with KCNQ2 pot; CHO-KCNQ2 cells, FluxOR thallium flux fluorescence; potentiation, less the hit threshold, % at 10 µM; 1,200 compounds, 68% hits; AID 2287;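 active means fluorescence ratio rising 3 SD or more over the vehicle control mean in both replicates, plus primary screen hit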;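 further: peak minus minimum thallium fluorescence divided by baseline after K/Tl stimulus; 0% = vehicle mean plus 3 SD and 100% = vehicle minus unstimulated blank difference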
# Kir21 spec: tests whether KCNQ2 potentiators also affect mouse Kir2.1; 1,200 compounds, 2% hits; HEK293 Kir2.1, FluxOR thallium flux fluorescence; shares compounds with KCNQ2 pot; AID 2345; activity over 3SD threshold, % at 10 µM;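 active means fluorescence ratio rise of at least 3 SD above the vehicle-control mean, seen in both replicates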;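 further: 0% = vehicle mean plus 3 SD and 100% = vehicle minus no-stimulus blank window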
# KCNQ2 W236L MoA: potentiates the retigabine-insensitive rat KCNQ2 W236L mutant channel; shares compounds with KCNQ2 pot; CHO KCNQ2-W236L, automated patch clamp current; current increase over 3SD of negative controls (%), hits give high values, % at 25 µM; 940 compounds, 10% hits; AID 2558;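 active means current increase at least 3 SD of the untreated controls above them in both duplicate recordings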
# Numbers without * were called inactive; i = inactive; . = not tested or not shown.
SMILES,KCNQ2 block,KCNQ2 pot,Kir21 confirm,HEK293 ctr,others
Cc1cccc(C(=O)Nc2ccc(O)c3c(=O)cc(-c4ccccc4Cl)oc23)c1,i,.,.,.,
CC(=O)c1cccc(NCC(=O)Nc2cc(S(=O)(=O)N3CCCCC3)ccc2C)c1,i,1.36,.,.,
Cc1ccc(C)c(Cn2c3ccccc3c3cnn(CC(=O)NCc4ccccn4)c(=O)c32)c1,i,1.18,.,.,
CCOCCCn1c(SCC(=O)Nc2ccc(OC)cc2)nc2ccccc2c1=O,i,.,.,.,
OCc1cc(C(O)CNCCCCCCOCCCCc2ccccc2)ccc1O (configuration not stated),i,0.73,31.5%*,i,
CC(C)c1nc2sc3c(=O)[nH]c(=S)[nH]c3c2c2c1CCC2,i,4.52,.,.,
NS(=O)(=O)c1ccc(CCNCC(=O)NCc2ccccc2Cl)cc1,i,1.08,.,.,
CC1CCN(C(=O)CSc2ccc(-c3cccnc3)nn2)CC1,i,.,.,.,
Cc1ccc(-n2c(C)n[nH]c2=S)cc1C,i,.,.,.,
O=C(Nc1ccnn1C1CCN(Cc2cc3ccccc3[nH]2)CC1)C1CCOC1 (configuration not stated),i,5.72*,i,i,CHO-K1 Tl ctr=-8.6;KCNQ1 pot spec=1.5*;KCNQ2 pot confirm=42.2*;Kir21 spec=-35.3;KCNQ2 W236L MoA=i
CCN(CC)c1ccc(NC(=O)c2cccc(F)c2)c(C)c1,i,17.3*,i,i,CHO-K1 Tl ctr=-12.1;KCNQ1 pot spec=-7.5;KCNQ2 pot confirm=48.9*;Kir21 spec=-24.9;KCNQ2 W236L MoA=i
CC(C)(C)c1csc(SCC(=O)Nc2ccc(Cl)cn2)n1,i,6.96*,i,i,CHO-K1 Tl ctr=12.7*;KCNQ1 pot spec=10.2*;KCNQ2 pot confirm=5.0*;Kir21 spec=-46.1;KCNQ2 W236L MoA=i
Cc1[nH]nc(SCC(=O)NCc2ccc(Cl)cc2)c1[N+](=O)[O-],i,0.1,.,.,
O=C(CSCc1cc(=O)n2nc(C3CC3)sc2n1)Nc1ccc(F)cc1,i,0.65,.,.,
CC(CCc1ccccc1)NC(=O)CC(C)c1ccccc1 (configuration not stated),i,.,55.5%*,i,
CCN=C(NCC)SC1CC(=O)N(c2ccc(OC)cc2)C1=O (configuration not stated),i,.,.,.,
O=C(COC(=O)Cc1ccc(Cl)cc1Cl)Nc1ccccc1OC(F)F,i,.,.,.,
Cc1cccc(OCC(O)CN2CCNCC2)c1 (configuration not stated),i,0.24,.,.,
Cc1ccccc1Nc1nc(N)nc(CSc2ccc(F)cc2)n1,i,.,.,.,
COc1cccc(OCCOc2ccc(/C=C3/SC(=S)NC3=O)cc2)c1,i,7.41*,i,i,CHO-K1 Tl ctr=-1.4;KCNQ1 pot spec=-12.3;KCNQ2 pot confirm=-5.5;Kir21 spec=-13.9
COc1cc(Br)cc(/C=N/NC(=O)Cc2ccccc2)c1O,i,5.29*,i,72.5%*,CHO-K1 Tl ctr=-9.9;KCNQ1 pot spec=-18.1;KCNQ2 pot confirm=8.0*;Kir21 spec=-36.0;KCNQ2 W236L MoA=i
O=c1[nH]cnc2scc(-c3ccc(-c4ccccc4)cc3)c12,i,.,.,.,
CCN(c1ccccc1)S(=O)(=O)c1ccc(NC(=O)c2nc(S(C)(=O)=O)ncc2Cl)cc1,i,8.96*,i,74.5%*,CHO-K1 Tl ctr=-11.4;KCNQ1 pot spec=-59.1;KCNQ2 pot confirm=-2.9;Kir21 spec=-53.9;KCNQ2 W236L MoA=i
COc1ccc(C)cc1NC(=O)NNC(=O)C(C)Oc1ccc(F)cc1Cl (configuration not stated),i,0.88,.,.,
C/C(=N\NC(=O)c1cccc(S(=O)(=O)N2CCCC2)c1)c1ccc(C)cc1,i,.,.,.,
CC(C)NC(=O)C(c1ccc(F)cc1)N(C(=O)CCC(=O)Nc1ccccn1)C1CCCC1 (configuration not stated),i,.,.,.,
